PNC inhibitor: perinucleolar compartment assembly inhibition; PC3M PTB-GFP, PNC prevalence imaging, 16 h; stronger effect = lower value; activity change (PNC), negative = inhibition, % at 10 µM; 140,000 compounds, 3.1% hits; AID 2417;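 active means readout at or below -70, meaning at least 70% loss of cells showing the perinucleolar compartment, a nuclear body marking cancer cells; inconclusive means readout between -30 and a set limit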;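 further: plate controls were DMSO wells for no effect and camptothecin positive control wells for full effect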
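Compounds are pinned in duplicate onto adhered PC3M cells stably expressing GFP-tagged PTB and incubated 16 h at 37 C. Cells are then fixed, nuclei stained with Hoechst, and PNC-positive cells counted.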
HttQ103 aggreg: inhibitors of mutant huntingtin aggregate formation in PC12 cells; PC12 HttQ103-GFP aggregates, Acumen cytometry, 40 h; Potency, µM (titrated, usually from 46.1 µM), for the others: top-dose activity change, negative = inhibition, actives largely listed as inhibitors; 220,000 compounds, 1.1% hits; further: potency means the concentration at half of the fitted maximal effect; on the % scale 0 is the no-effect control and ±100 the full control effect; nearly all actives have a fitted effect of over 60% in size
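PC12/HTTQ103-GFP, ecdysone-inducible; teb 100 nM; cpd qHTS titration; GFP aggregates read on laser cytometer, Ex 488/Em 500-530 nm.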
GoLoco inh red: blocks human Gai1 binding to RGS12 GoLoco peptide, red readout | Gai1:RGS12 GoLoco peptide FP, rhodamine, 10 min | Potency, µM (top dose mostly 61.6 µM), without a hit: at the top dose activity, negative = inhibition, actives largely listed as inhibitors | 230,000 compounds, 0.44% hits | AID 880; active means well fitted inhibition curve with a large enough effect, not every such curve was filed as active; inactive means no such curve, though single readings can be large or run the other way; further: potency means the concentration at half of the fitted maximal effect; on the % scale 0 is the no-effect control and ±100 the full control effect; nearly all actives have a fitted effect of over 30% in size
Target sequence (P63096 whole entry, looked up): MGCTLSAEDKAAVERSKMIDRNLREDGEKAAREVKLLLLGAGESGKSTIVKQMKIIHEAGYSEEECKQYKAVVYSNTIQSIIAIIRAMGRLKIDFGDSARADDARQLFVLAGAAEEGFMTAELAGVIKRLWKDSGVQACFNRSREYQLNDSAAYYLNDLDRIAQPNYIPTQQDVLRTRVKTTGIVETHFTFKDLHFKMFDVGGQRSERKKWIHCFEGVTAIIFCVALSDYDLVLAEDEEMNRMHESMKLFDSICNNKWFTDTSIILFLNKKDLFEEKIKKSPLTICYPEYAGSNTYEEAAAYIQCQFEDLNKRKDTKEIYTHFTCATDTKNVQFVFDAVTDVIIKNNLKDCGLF
HTT cytoprotect: Huntington cell model cytoprotection by ATP luminescence; AID 1471; Potency, µM (highest dose often 56.4 µM), without a hit: cytoprotection (ATP increase), hits mostly activators; PC12 HTT-Q103 induced, cytoprotection, ATP luminescence, 40 h; 230,000 compounds, 0.14% hits; further: potency means the concentration at half of the fitted maximal effect; % of control where 0% means no effect; nearly all actives have a fitted effect of over 45% in size
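ATP quantification (ATPlite) reports survival of PC12 cells in which tebufenozide, 100 nM final, switches on Htt exon 1 with 103 glutamines linked to GFP; compounds are titrated.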
ALDH1A1 block: blocks purified human ALDH1A1 activity | P00352 | Purified ALDH1A1, NADH fluorescence, propionaldehyde substrate | Potency, µM (highest dose often 75.3 µM), for the others: at the top dose activity, negative = inhibition, most hits filed as inhibitors | 220,000 compounds, 7.3% hits; active means well fitted inhibition curve with a large enough effect, not every such curve was filed as active; inconclusive means small, poorly fitted or top-dose-only effect, or another doubt; inactive means no such curve, though single readings can be large or run the other way;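 further: potency means the concentration at half of the fitted maximal effect; plate controls were no enzyme wells and a reference inhibitor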
HPGD inh: inhibitors of human 15-hydroxyprostaglandin dehydrogenase (HPGD); 150,000 compounds, 4.3% hits; Potency, µM, inactives show at the top dose activity change, negative = inhibition, hits mostly inhibitors; purified HPGD, NADH fluorescence kinetic, PGE2 substrate; AID 894; active means well fitted inhibition curve with a large enough effect, not every such curve was filed as active; inconclusive means small, poorly fitted or top-dose-only effect, or another doubt; inactive means no such curve, though single readings can be large or run the other way; further: potency means the concentration at half of the fitted maximal effect; on the % scale 0 is the no-effect control and ±100 the full control effect
Target sequence (P15428 whole entry, looked up): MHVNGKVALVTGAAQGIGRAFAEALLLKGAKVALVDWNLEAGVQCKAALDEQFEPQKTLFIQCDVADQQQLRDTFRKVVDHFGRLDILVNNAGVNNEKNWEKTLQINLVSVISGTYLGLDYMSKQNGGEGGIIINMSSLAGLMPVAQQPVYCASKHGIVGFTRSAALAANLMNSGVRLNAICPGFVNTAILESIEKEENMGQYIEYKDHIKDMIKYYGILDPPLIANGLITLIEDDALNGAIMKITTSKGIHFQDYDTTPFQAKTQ
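20 nM HPGD preincubated 15 min at room temperature with compound in 50 mM Tris-HCl pH 8, 0.01% Tween 20. Started with 1 mM NAD+ and 30 uM prostaglandin E2; NADH fluorescence (360/450 nm) read 5 times over 30-s intervals, last minus first.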
* hit, by the source's call; ? = inconclusive; . = no result shown; [ ] = another dose, or the depositor's remark. Hits are enriched below; roughly 11% of the tested compounds scored in any of these assays. Unless noted, the call rests on the fitted dose curve; in most records, active means well fitted curve in the direction sought with a large enough effect; inconclusive means small, poorly fitted or top-dose-only effect, or another doubt; inactive means no such curve, though single readings can be large; an effect the other way counts as inactive or inconclusive.

SMILES | PNC inhibitor | HttQ103 aggreg | GoLoco inh red | HTT cytoprotect | ALDH1A1 block | HPGD inh
Cc1ccc(C(=O)N2CCN(c3ccc(NC(=O)CSc4ccc(Cl)cc4)cc3)CC2)cc1 | -113* | -2% | 2% | . | ? | -7%
CS(=O)(=O)Nc1cccc(-c2ccc3ncnc(N4CCOCC4)c3c2)c1 | . | . | 4% | -87% | 6% | .
O=C(CNC(=O)c1cccs1)NCC(=O)OCc1ccccc1Cl | -83* | 17% | 19% | -13% | 8% | -11%
COc1ccc(C(=O)[C@]2(C)C=C(c3ccc(OC)cc3)[C@H](C)C2)cc1 | . | . | 2% | 35µM* | 2% | -7%
O=C(/C=C/c1ccc(O)c(O)c1)O[C@@H](C(=O)O)[C@@H](OC(=O)/C=C/c1ccc(O)c(O)c1)C(=O)O | . | . | -13% | -52% | -12% | -10%
CN=C(Nc1cc(Cl)ccc1Cl)SC1CC(=O)N(c2ccc(C(=O)OC)cc2)C1=O (stereo not drawn) | -21 | ? | 8% | 6%[10 µM] | 0% | -10%
O=c1cc(-c2ccccc2)oc2cc(O)cc(O)c12 | . | . | 16% | 29%[1.9 µM] | 8.9µM* | -22%
Cn1nc(C(=O)Nc2sc3c(c2C#N)CCCC3)ccc1=O | . | -3% | 17% | -61% | 2.2µM* | .
COc1cc(/C=C2\SC(=Nc3ccc(O)cc3)NC2=O)cc(OC)c1O | . | -11% | 37% | -26% | 5% | .
Cc1c(C(=O)NN2CCOCC2)oc2ccccc12 | . | -11%[9.22 µM] | -5% | -26% | -8% | .
O=C(NCCN1CCOCC1)c1ccc(N2CCCC2)c([N+](=O)[O-])c1 | . | -1% | 2% | -59% | 16µM* | .
O=C(CSc1ncnc2c1oc1ccccc12)NCc1ccco1 | ? | 16% | 51% | -2% | 11µM* | 8.9µM*
CCOc1ccc(-n2c(-c3ccc(OC)cc3)c[n+]3c2CCCCC3)cc1 | 30 | 7.9µM* | 2% | 37%[1.9 µM] | 1% | -7%
C1CSC2(N1)C1CC3CC(C1)CC2C3 (stereo not drawn) | -5 | . | -3% | 1.6µM* | 5% | -11%
O=c1[nH]c(Cc2ccc(F)cc2)nc2scc(-c3ccc(F)cc3)c12 | 35 | 7% | -3% | 3%[0.074 µM] | 32µM* | 22µM*
O=c1cc(-c2ccc(O)cc2)oc2ccc(O)cc12 | . | -11% | 10% | -100% | 4% | 20µM*
CSc1ccccc1C(=O)N1CCc2ccccc2C1 | . | -12% | -1% | . | 1% | .
CCC1CCCCN1C(=O)COc1ccccc1NC(C)=O (stereo not drawn) | . | -5% | -18% | 6% | 3.5µM* | .
CCN(CC)C(=O)CN(C#N)c1nc(OC)nc(N(C)C)n1 | -82* | -4% | 6% | -22%[10 µM] | -7% | -11%
NS(=O)(=O)c1ccc(CNC(=S)NC2CCCCC2)cc1 | . | 3%[9.22 µM] | 0% | -4%[10 µM] | . | .
Cc1ccc(C(=O)NNS(=O)(=O)c2ccccc2[N+](=O)[O-])cc1 | 28 | 3% | -4% | -5%[1.9 µM] | -10% | -19%
CCN(c1ccccc1)S(=O)(=O)c1ccc(Cl)c(C(=O)N(CC2CCCO2)C2CCS(=O)(=O)C2)c1 (stereo not drawn) | . | 11% | 68% | 5%[10 µM] | -14% | .
O=C(NCc1ccco1)Nc1ccc(Br)cc1 | 10 | 3% | 5% | -7% | 3% | -8%
Nc1nc(SCC(=O)O)[nH]c(=O)c1N | . | . | 1%[14.2 µM] | -5%[10 µM] | -12%[13.5 µM] | -10%
COc1ccc(NC(=O)c2sc(SCc3ccccc3)nc2N)cc1 | ? | 25µM* | 36% | 2%[10 µM] | 13µM* | ?
SMILES | PNC inhibitor | HttQ103 aggreg | GoLoco inh red | HTT cytoprotect | ALDH1A1 block | HPGD inh
COc1cccc(Nc2ncc3nc(-c4ccccc4)c(=O)n(C)c3n2)c1 | . | . | 64% | -22% | ? | .
Cc1cccc(C)c1OCC(=O)N/N=C/C=C/c1ccco1 | . | ? | 0% | -14% | 13µM* | .
COCCNC(=O)C(C(=O)c1ccc(F)cc1)n1cc(C)ccc1=O (stereo not drawn) | . | 25%[9.22 µM] | 4% | 5%[10 µM] | 9% | .
Cn1cnc([N+](=O)[O-])c1Sc1nc(N)nc2c1ncn2[C@H]1C[C@H](O)[C@@H](CO)O1 | . | . | -1%[14.2 µM] | -17%[10 µM] | 5%[13.5 µM] | -8%
O=C(COc1ccccc1)Nc1nnc(-c2ccccc2)o1 | 12 | 20% | 5% | -27% | -3% | -17%
CN(Cc1cc2ccccc2[nH]c1=O)S(=O)(=O)c1ccccc1 | 8 | 4% | 2% | -4% | ? | 1%
Cn1c(=O)cc(SCC(=O)N2CCOCC2)c2ccc(Cl)cc21 | 195 | -8% | 1% | -1%[10 µM] | -7% | -26%
NC(=O)SCC(=O)Nc1ccc2ncccc2c1 | . | . | 5%[14.2 µM] | 9%[10 µM] | ? | -11%
O=C(COc1cccc2ccccc12)N/N=C/c1ccc(Sc2nc3ccccc3s2)o1 | -11 | 7% | 0% | -2% | ? | 28µM*
CC1(C)C(=O)C2(CCCC2)C(=O)OC1c1ccco1 (stereo not drawn) | 22 | -3% | -1% | 7%[0.074 µM] | 22µM* | -12%
CCCNC(=O)c1nnsc1S(=O)c1ccc(Cl)cc1 (stereo not drawn) | . | 11µM* | -10% | -150% | 11µM* | .
CC1Cc2ccccc2N1C(=O)CSc1nnc2sc3ccccc3n12 (stereo not drawn) | ? | 7% | 11% | -19% | 14µM* | -4%
N#CC1=C(N)NC(SCC(=O)c2ccc(Cl)cc2)=C(C#N)C12CCCC2 | -6 | ? | 2% | 11% | 28µM* | ?
CCn1nnnc1-c1ccc(OC)c(S(=O)(=O)Nc2ccc(OC)cc2)c1 | -3 | ? | -4% | -26% | 0.11µM* | -16%
COc1ccc(S(=O)(=O)N(CC(=O)N2CCN(c3ccccc3)CC2)c2ccccc2)cc1 | -112* | 17% | 5% | 8% | -26% | -16%
COc1ccc(-c2nc(-c3ccccc3)c(Nc3ccc4ccccc4c3)o2)cc1 | . | . | -5% | 19% | ? | -8%
